Screens deposited in PubChem by The Scripps Research Institute Molecular Screening Center.
Only some compounds are listed: those with a hit (about 1.8% of all), similar ones and a draw of the others.
LYPLA2 counter = LYPLA2 inhibitors, primary screen, counter-screen for PME1 inhibitor project, biochemical, fluorescence polarization, FP-Rh probe ABPP. 320,000 compounds, 0.38% hits. Acyl-protein thioesterase 2 (Homo sapiens), O95372. inhibition, % at 5.9 µM. recombinant LYPLA2;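 active = inhibition above the screen-wide mean plus 3 SD, limit set per campaign, cut at about 26% in these data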;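 also: 0% = LYPLA2 with DMSO and 100% = wells lacking LYPLA2 enzyme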
Fam108B inh = mouse Fam108B serine hydrolase inhibitors, primary screen, counter-screen for RBBP9 inhibitor project, biochemical, fluorescence polarization; AID 1947, 2009; inhibition, % at 9.51 µM; recombinant Fam108B, FP-Rh probe fluorescence polarization; 300,000 compounds, 0.33% hits;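 active = inhibition above the screen mean inhibition plus 3 SD, computed separately per campaign, cut at about 18% in these data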;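 also: inhibitors lower polarization as less probe binds the enzyme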
LYPLA1 inh = LYPLA1 inhibitors, primary screen, counter-screen for PME1 inhibitor project, biochemical, fluorescence polarization, FP-Rh probe ABPP; Acyl-protein thioesterase 1 (Homo sapiens), O75608; recombinant LYPLA1; inhibition, % at 5.9 µM; 320,000 compounds, 0.16% hits; AID 2174, 2009;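 active = inhibition above the mean of all tested compounds plus 3 SD, set per campaign, cut at about 14% in these data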;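 also: inhibitors block serine hydrolase probe labeling of LYPLA1 so polarization falls; 0% = enzyme with DMSO and 100% = wells lacking LYPLA1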
GSTO1 counter = inhibitors of recombinant GSTO1, primary screen, counter-screen for RBBP9 inhibitor project, biochemical, fluorescence polarization; 300,000 compounds, 1.1% hits; AID 1974, 2009; activity-based probe fluorescence polarization; inhibition, % at 5.96 µM; Glutathione S-transferase omega-1 (Homo sapiens), P78417;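 active = inhibition above the campaign mean inhibition plus 3 SD, cut at about 35% in these data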;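 also: 0% = GSTO1-1 with DMSO and 100% = wells lacking GSTO1-1 enzyme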
Target sequence (P78417 whole entry, looked up): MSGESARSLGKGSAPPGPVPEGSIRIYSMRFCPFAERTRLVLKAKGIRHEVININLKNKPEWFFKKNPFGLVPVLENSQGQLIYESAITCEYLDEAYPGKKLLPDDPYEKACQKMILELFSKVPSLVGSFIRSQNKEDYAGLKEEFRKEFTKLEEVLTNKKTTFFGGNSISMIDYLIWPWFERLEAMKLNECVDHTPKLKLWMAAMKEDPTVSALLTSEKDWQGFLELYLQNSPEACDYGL
PME-1 primary = PME-1 inhibitors via competitive probe labeling, primary screen, biochemical, fluorescence polarization, FP-Rh probe, HTS; AID 2130, 2009; recombinant PME-1; inhibition, % at 5.9 µM; 320,000 compounds, 0.53% hits; Protein phosphatase methylesterase 1 (Homo sapiens), Q9Y570;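 active = inhibition above the campaign mean of all compounds plus 3 SD, cut at about 26% in these data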;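 also: competitive labeling of PME-1 active site by serine hydrolase directed probe; 0% = PME-1 with DMSO and 100% = wells lacking PME-1 enzyme; inhibitors block probe labeling so polarization falls and inhibition rises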
Target sequence (Q9Y570 whole entry, looked up): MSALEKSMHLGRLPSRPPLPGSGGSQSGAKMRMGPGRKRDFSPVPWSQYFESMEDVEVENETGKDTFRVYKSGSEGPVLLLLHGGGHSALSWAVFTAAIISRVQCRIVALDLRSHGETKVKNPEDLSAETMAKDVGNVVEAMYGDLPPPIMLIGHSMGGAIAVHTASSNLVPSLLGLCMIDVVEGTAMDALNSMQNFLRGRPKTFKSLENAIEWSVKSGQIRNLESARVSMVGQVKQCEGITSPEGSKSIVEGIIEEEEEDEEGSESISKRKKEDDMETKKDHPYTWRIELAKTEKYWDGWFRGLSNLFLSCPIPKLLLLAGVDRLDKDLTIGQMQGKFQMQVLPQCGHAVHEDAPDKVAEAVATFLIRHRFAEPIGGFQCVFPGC
PAD4 FP inh = human PAD4 inhibitors, primary screen, biochemical, fluorescence polarization, 1536-well format; 330,000 compounds, 0.41% hits; inhibition, % at 6.36 µM; recombinant PAD4, RCA probe fluorescence polarization;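 active = percent inhibition above a cutoff equal to the mean of all tested compounds plus 3 SD, cut at about 15% in these data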;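 also: 0% = PAD4 with RCA probe and DMSO and 100% = probe without PAD4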
LYPLA1 confirm = LYPLA1 inhibitors, retest, confirmation, counter-screen for PME1 inhibitor project, biochemical, fluorescence polarization, FP-Rh probe ABPP. 480 compounds, 69% hits. AID 2233, 2010. recombinant LYPLA1. inhibition, % at 5.9 µM. shares compounds with LYPLA1 inh;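 active = mean inhibition across replicates above the hit cutoff set in the primary screen, cut at about 15% in these data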;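 also: loss of FP-Rh probe labeling of LYPLA1 seen as lower polarization; 0% = LYPLA1 with DMSO and 100% = wells lacking LYPLA1 enzyme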
* hit, by the source's call; ! = not confirmed by another sample.

Results for CCCCOc1ccc(C(=O)NCC(=O)NC2CCC(C)CC2)cc1 (stereo unspecified) ?
LYPLA2 counter: 4.5; Fam108B inh: -3.1; LYPLA1 inh: 1.5; GSTO1 counter: 12.5; PME-1 primary: -3.2; PAD4 FP inh: 3.6

How did Cc1ccc(SCC(=O)OCC(=O)N(CCC#N)c2ccccc2)cc1C do in these assays?
LYPLA2 counter: 1.3; Fam108B inh: -0.8; LYPLA1 inh: -1.8; GSTO1 counter: 6.4; PME-1 primary: -1.7; PAD4 FP inh: 1.8

How did O=C1CCC([N+](=O)[O-])C(c2ccc(-c3ccccc3)cc2)N1 (stereo unspecified) do in these assays?
LYPLA2 counter: 10.5; Fam108B inh: 3.1; LYPLA1 inh: 22.0*; GSTO1 counter: -1.4; PME-1 primary: 6.6; PAD4 FP inh: -1.6; LYPLA1 confirm: 24.0*

What do the screens show for `COn1c(-c2ccccc2)nc2ccc(Cl)cc21`?
LYPLA2 counter: -2.9; Fam108B inh: -0.8; LYPLA1 inh: 50.4*; GSTO1 counter: -0.9; PME-1 primary: 3.1; PAD4 FP inh: -1.5; LYPLA1 confirm: -1.0

How did C=C[C@]1(C)C[C@@H](OC(=O)CSCCN(CC)CC)[C@]2(C)C(C)CC[C@]3(CCC(=O)[C@H]32)[C@@H](C)[C@@H]1O (stereo partly specified) do in these assays?
LYPLA2 counter: 0.5; Fam108B inh: 2.2; LYPLA1 inh: 14.8*!; GSTO1 counter: 4.2; PME-1 primary: -2.8; PAD4 FP inh: -0.6; LYPLA1 confirm: 3.3

How did Nc1ccc(Sc2ccccc2Cl)nc1 do in these assays?
LYPLA2 counter: 2.5; Fam108B inh: -1.0; LYPLA1 inh: 2.5; GSTO1 counter: -5.9; PME-1 primary: -3.2; PAD4 FP inh: 4.2

What do the screens show for `Cc1cccc(C(=O)NCCC(=O)Nc2ccc(F)c([N+](=O)[O-])c2)c1`?
LYPLA2 counter: 6.3; Fam108B inh: 2.0; LYPLA1 inh: 2.6; GSTO1 counter: 6.0; PME-1 primary: -4.6; PAD4 FP inh: 0.3

What do the screens show for `CCOC(=O)CCCSc1nnc(CCCCCN2C(=O)c3cccc4cccc(c34)C2=O)o1`?
LYPLA2 counter: 19.9; Fam108B inh: -4.8; LYPLA1 inh: 45.1*; GSTO1 counter: -1.9; PME-1 primary: -3.6; PAD4 FP inh: 2.3; LYPLA1 confirm: 52.5*

How did O=C(Nc1nnc(-c2cccs2)s1)c1cccc(F)c1 do in these assays?
LYPLA2 counter: -1.1; Fam108B inh: -0.7; LYPLA1 inh: -5.2; GSTO1 counter: -33.5; PME-1 primary: -7.0; PAD4 FP inh: -1.6

What do the screens show for `CC(C)[C@H](NC(=O)CCCn1nnc2ccccc2c1=O)C(=O)O`?
LYPLA2 counter: 1.4; Fam108B inh: 0.2; LYPLA1 inh: 0.8; GSTO1 counter: 4.2; PME-1 primary: -5.6; PAD4 FP inh: 0.2

What do the screens show for `CCCCc1cc(=O)oc2cc(OCc3nn[nH]n3)c(Cl)cc12`?
LYPLA2 counter: 16.5; Fam108B inh: 5.3; LYPLA1 inh: 21.9*; GSTO1 counter: -7.2; PME-1 primary: -0.1; PAD4 FP inh: -1.6; LYPLA1 confirm: 20.7*

Results for COc1cc2c(cc1OC)C(C1C(=O)CCCC1=O)N(C(=O)CCl)CC2 (stereo unspecified) ?
LYPLA2 counter: 1.4; Fam108B inh: 1.0; LYPLA1 inh: -0.6; GSTO1 counter: 27.6; PME-1 primary: 6.3; PAD4 FP inh: -4.3

How did CNc1ccc(/C=C(\CCC(=O)O)c2nc3ccccc3s2)cc1[N+](=O)[O-] do in these assays?
LYPLA2 counter: 11.1; Fam108B inh: 12.6; LYPLA1 inh: 16.4*; GSTO1 counter: 25.1; PME-1 primary: 25.5; PAD4 FP inh: -6.4; LYPLA1 confirm: 21.7*

Results for CCNC(=S)NNC(=O)Cn1c(=O)c2c(ncn2CCOC)n(Cc2ccccc2)c1=O ?
LYPLA2 counter: -9.7; Fam108B inh: -3.6; LYPLA1 inh: 40.9*; GSTO1 counter: 0.8; PME-1 primary: -4.3; PAD4 FP inh: 0.8; LYPLA1 confirm: 1.3

What do the screens show for `COc1ccc(NC(=O)C2CCC(CNc3c(N4CCCCC4)c(=O)c3=O)CC2)cc1OC` (stereo unspecified)?
LYPLA2 counter: 1.8; Fam108B inh: -2.8; LYPLA1 inh: 17.0*; GSTO1 counter: 2.6; PME-1 primary: -0.8; PAD4 FP inh: -3.0; LYPLA1 confirm: 21.0*

Results for O=C(O)CCCCCCCCCCCc1ccccc1 ?
LYPLA2 counter: 25.7; Fam108B inh: 3.4; LYPLA1 inh: 18.4*; GSTO1 counter: 6.2; PME-1 primary: -0.1; PAD4 FP inh: 0.0; LYPLA1 confirm: 27.5*

Results for CC(=O)c1ccc(N2CCN(C(=O)c3cccc(Oc4ccccc4)c3)CC2)cc1 ?
LYPLA2 counter: 67.0*; Fam108B inh: 0.1; LYPLA1 inh: 47.7*; GSTO1 counter: 7.5; PME-1 primary: 4.0; PAD4 FP inh: -2.3; LYPLA1 confirm: 61.5*

What do the screens show for `Cc1nn(-c2ccccc2)c(N2CCCC2)c1/C=N/Nc1ccc(S(N)(=O)=O)cc1[N+](=O)[O-]`?
LYPLA2 counter: 9.9; Fam108B inh: 11.1; LYPLA1 inh: 19.5*; GSTO1 counter: -0.2; PME-1 primary: 16.0; PAD4 FP inh: -0.7; LYPLA1 confirm: 42.4*

What do the screens show for `COc1ccc(S(=O)(=O)N(C(=O)C(C)C)c2ccc3oc(=O)sc3c2)cc1`?
LYPLA2 counter: 1.2; Fam108B inh: 4.9; LYPLA1 inh: 4.2; GSTO1 counter: 15.2; PME-1 primary: 1.8; PAD4 FP inh: 14.0

What do the screens show for `CC(C(=O)O)N(c1ccccc1Cl)S(C)(=O)=O` (stereo unspecified)?
LYPLA2 counter: -3.9; Fam108B inh: 1.2; LYPLA1 inh: -2.6; GSTO1 counter: 2.6; PME-1 primary: -5.2; PAD4 FP inh: 2.9

Results for O=C(O/N=C\c1ccc(N2CCCCC2)c([N+](=O)[O-])c1)c1cccc(C(F)(F)F)c1 ?
LYPLA2 counter: 8.8; Fam108B inh: 4.0; LYPLA1 inh: 0.3; GSTO1 counter: -5.0; PME-1 primary: 5.1; PAD4 FP inh: -0.5

What do the screens show for `CCC1Oc2ccc(C)cc2N(CC(=O)NCc2cccs2)C1=O` (stereo unspecified)?
LYPLA2 counter: 5.5; Fam108B inh: 1.9; LYPLA1 inh: 0.8; GSTO1 counter: 7.0; PME-1 primary: 9.3; PAD4 FP inh: 0.8

What do the screens show for `COc1cccc(NC(=O)[C@H](C)NC(=O)C2CCN(S(=O)(=O)c3ccc(C)cc3)CC2)c1`?
LYPLA2 counter: 1.5; Fam108B inh: -1.8; LYPLA1 inh: -2.9; GSTO1 counter: -4.0; PME-1 primary: -0.8; PAD4 FP inh: -2.8

Results for COC(=O)c1[nH]c2cc(OC)ccc2c1NC(=O)CN1CCN(c2cccc(C)c2)C(C)C1 (stereo unspecified) ?
LYPLA2 counter: 10.9; Fam108B inh: 4.3; LYPLA1 inh: 41.6*; GSTO1 counter: 20.8; PME-1 primary: 9.9; PAD4 FP inh: -4.0; LYPLA1 confirm: 47.7*
